This passage reports growth results from PubChem BioAssay (NCI).

Compounds without any hit were thinned out: in the full panel of roughly 83,000, 20% have a hit.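 Note: values are percent growth. 100 is the growth of untreated cells, values between 100 and 0 indicate rising inhibition; between -100 and 0 indicates cell death.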 A number with no mark means an inactive call. Calls of active or inactive are those of the source. The calls were made as follows: active = growth percent below 10; inactive = the rest.

This test deals with HOP-92 NSCLC. The test can be described thus: NCI-60 one-dose screen, 48 h (100 = growth as untreated, 0 = no growth, -100 = all killed). Conditions: 10 µM unless noted.
For the molecule `Cc1cc2ccccc2c[n+]1CC(=O)c1ccc(-c2ccccc2)cc1`, the growth was 27.8%. `COC(=O)c1ccc2c(c1)n(Cc1ccc3ccccc3c1)c[n+]2Cc1ccc2ccccc2c1`: the growth was -10.7% (active).

As to `Cc1c(Cl)cccc1NC(=O)c1sc2nc3c(cc2c1N)CCCCC3`, the growth was 37.8%. On to `C=C1C(=O)O[C@H]2[C@H]1CC/C(COC(=O)c1cn(C)c3ccccc13)=C\CC[C@@]1(C)O[C@@H]21`, for which the growth was -57.9% (active).

As for `Sc1cccc2cccnc12`, the growth is 95.6%. On to `O=C(CCl)N1CCCc2ccccc21`, for which the growth was 97.2%. To `Cc1cccc(C)c1NC(=O)CN(CC(C)C)CC(O)COc1ccccc1` (configuration not stated) belongs 91.4%; to `OCCNc1nc(NCCO)nc(Nc2ccc(C3=NN(c4cc(Cl)cc(Cl)c4)C(c4ccc(Cl)cc4)C3)cc2)n1` (configuration not stated), 60.7%; to `CC(C)(C)c1nn(-c2ccccc2)c2c1COCN2Cc1ccc(Cl)cc1`, 83.1%. As for `NS(=O)(=O)c1ccc(N2Cc3cc(Cl)ccc3OC3=C2C(=O)N(CC2CCCCC2)C3=O)cc1`, the figure is -76.6% (active). In the case of `C#C[C@@]1(O)[C@@H](CO)O[C@@H](n2cc(-c3ccco3)c3c(N)ncnc32)[C@@H]1O`, the growth was 30%. In the case of `NC(=O)CN1C(=O)c2ccccc2C1=O`, the growth is 96.7%.

As to `CC1CCCN(CCCCCOc2ccc3oc4ccc(Cl)cc4c(=O)c3c2)C1` (configuration not stated), the growth was 88.8%. For `O=c1[nH]c(-c2cccc(F)c2)cc2cc(F)ccc12`, the growth is 70.7%. To `O=C(O)COc1ccc2c(=O)c3sc4c(=O)c5ccccc5c(=O)c4c3c(=O)c2c1` belongs 104%; to `CCOC(=O)/C=C1\SC(=Nc2ccc(C#N)cc2)N(CCN2C(=O)/C(=C/C(=O)OCC)SC2=Nc2ccc(C#N)cc2)C1=O`, 80.4%; to `COC(=O)/C=C1\SC(=Nc2ccc(F)cc2)N(CCc2c[nH]c3ccccc23)C1=O`, 106%.

As to `CCN1CCN(Cc2ccc(NC(=O)c3cccc(C#Cc4cccc5[nH]nc(N)c45)c3)cc2C(F)(F)F)CC1`, the growth is -62.7% (active).

Take `CC[C@H](Nc1ncnc2nc[nH]c12)c1nc2cccc(CC(=O)c3ccc(C(=O)NO)cc3)c2c(=O)n1-c1ccccc1`: the growth was 72.6%. Regarding `CC(=O)OCC1OC(OC2C(COC(C)=O)OC(OCCC[S-])C(OC(C)=O)C2OC(C)=O)C(OC(C)=O)C(OC(C)=O)C1OC(C)=O.[Au+].c1ccc(CN2[CH-]N(Cc3ccccc3)C(c3ccccc3)=C2c2ccccc2)cc1` (configuration not stated), the growth is -11.4% (active). As for `O=S(=O)(O)c1ccc(N=NSc2ccc3ccccc3c2)cc1`, the figure is 86.4%; as for `C[C@H]1[C@H](C)CC[C@]2(C(=O)OCCOCCOCC[P+](c3ccccc3)(c3ccccc3)c3ccccc3)CC[C@]3(C)C(=CC[C@@H]4[C@@]5(C)CC[C@H](OC(=O)C(Cl)Cl)C(C)(C)[C@@H]5CC[C@]43C)[C@H]12`, -26.6% (active).

As to `O=c1c2ccccc2oc2ccc(OCCCCCN3CCCCCC3)cc12`, the growth was 94.1%. To `Nc1c(C(=O)Nc2ccccn2)sc2nc3c(cc12)C(=O)CCC3` belongs 87.3%. As for `COc1ccc(-n2cc(-c3ccc(Cl)c(Cl)c3)[nH]c2=O)cc1OC`, the figure is 75%; as for `Cc1ccc(C(=O)/C(=C/c2ccc([N+](=O)[O-])cc2)S(=O)Cc2ccccc2)cc1` (configuration not stated), 36.9%; as for `C=CCn1c(CN2CCN(c3cc4c(cc3F)c(=O)c(C(=O)O)cn4C3CC3)CC2)n[nH]c1=S`, 104%. `CC(=O)c1ccc(NC(=O)CSc2nnc(-c3cc(-c4ccc(C)cc4)nc4ccccc34)o2)cc1`: the growth was 66.9%.

As to `Cn1cc(-c2ccc3c(c2)ncn3-c2ccc(CC(=O)Nc3cc(C(C)(C)C)on3)cc2)cn1`, the growth is 5.11% (active). For `CN(C)[C@@H]1C(=O)C(C(N)=O)=C(O)[C@@]2(O)C(=O)C3=C(O)c4c(O)cc(CN5CCc6ccccc6C5)c(Cl)c4C[C@H]3C[C@@H]12`, the growth was -82.8% (active).

Take `CC(=O)Oc1c2c(nc3c1c1ccccc1n3Cc1ccccc1)-c1ccccc1C2`: the growth is 90.5%. With `CC(C)(C)c1nc2c(s1)c1nc(N)ncc1c1ccc(NS(=O)(=O)c3c(F)cccc3F)c(F)c12`, the growth was 44.1%. As to `COc1cc(C(=O)N2CCN(c3ccccc3OC)CC2)c(NC(=O)c2cnccn2)cc1OCc1ccccc1`, the growth was 10.7%.

Turning to `c1ccc(-c2cn3ccnc3c(-c3ccc4c(c3)ncn4C3CCCCC3)n2)cc1`, the growth is 89.1%. As for `C#Cc1ccccc1NC(=O)c1sc2nc3c(cc2c1N)CCCCC3`, the figure is 93.2%; as for `O=C1[C@@H](OS(=O)(=O)CC(F)(F)F)[C@H](c2ccc(F)cn2)N1c1cc2c3ccccc3ccc2c2ccccc12`, 71.4%.

For `CC(C)CSc1nc(Nc2ccccc2)c(C#N)c(-c2ccc(F)cc2)n1`, the growth was -47.6% (active).
